Measurements as given in PMC7862700, “An all-to-all approach to the identification of sequence-specific readers for epigenetic DNA modifications on cytosine”.

Tests used:
Assay in all cases: DAPPL (digital affinity profiling via proximity ligation, sequencing); 10 mM Tris-HCl pH 7.5, 50 mM NaCl, 1 mM DTT, 4% glycerol, room temperature, 30 min; GST-TFs on glutathione beads, 16-mer random dsDNA library, 0.1% formaldehyde crosslink after washing; high values mean tight binding
Conditions in all cases: protein: recombinant; tags: N-terminal GST; dsDNA, one strand shown
[1] = biological target: T1, FEV (Homo sapiens, UniProt Q99581 1-238)
T1 sequence: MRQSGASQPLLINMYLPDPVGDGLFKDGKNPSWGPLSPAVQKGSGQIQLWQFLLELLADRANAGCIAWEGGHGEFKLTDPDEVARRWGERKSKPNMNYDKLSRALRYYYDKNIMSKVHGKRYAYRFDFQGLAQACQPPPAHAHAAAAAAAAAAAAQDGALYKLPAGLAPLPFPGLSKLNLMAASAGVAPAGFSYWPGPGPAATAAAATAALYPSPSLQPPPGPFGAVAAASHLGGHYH
In short: (§1)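 GST fusions of human transcription factors were expressed in yeast and captured with glutathione beads. Once given DNA barcodes and pooled alongside a tag-only sample, they were incubated for 30 min at room temperature with 200 nmole of a random double-stranded 16-mer DNA library in Tris/NaCl/DTT/glycerol buffer, then washed, crosslinked (0.1% formaldehyde), proximity-ligated, PCR-amplified and sequenced on an Illumina NextSeq500. The binding signal of each hexamer is its read frequency for a factor divided by its frequency for the tag-only sample.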

[2] = biological target: ETV5 (Homo sapiens, UniProt P41161 1-510)
Sequence of ETV5 (P41161 whole entry): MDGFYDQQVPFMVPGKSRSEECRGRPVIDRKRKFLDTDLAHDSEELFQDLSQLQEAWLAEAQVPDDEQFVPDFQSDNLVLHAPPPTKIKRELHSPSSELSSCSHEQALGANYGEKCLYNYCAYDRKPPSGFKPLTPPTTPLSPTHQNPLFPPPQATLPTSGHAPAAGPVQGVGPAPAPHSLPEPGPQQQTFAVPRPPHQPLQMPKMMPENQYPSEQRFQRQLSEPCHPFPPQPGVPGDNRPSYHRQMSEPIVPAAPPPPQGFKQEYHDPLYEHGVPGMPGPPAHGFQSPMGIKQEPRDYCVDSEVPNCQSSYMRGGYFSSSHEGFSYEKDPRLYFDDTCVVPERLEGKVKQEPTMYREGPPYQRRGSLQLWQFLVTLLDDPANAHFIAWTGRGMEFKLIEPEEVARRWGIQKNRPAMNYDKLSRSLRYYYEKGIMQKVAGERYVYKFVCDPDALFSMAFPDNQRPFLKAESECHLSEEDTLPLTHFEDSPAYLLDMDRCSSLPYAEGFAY
In short: as §1

[3] = biological target: T2, SPIC (Homo sapiens, UniProt Q8N5J4 1-248)
T2 sequence: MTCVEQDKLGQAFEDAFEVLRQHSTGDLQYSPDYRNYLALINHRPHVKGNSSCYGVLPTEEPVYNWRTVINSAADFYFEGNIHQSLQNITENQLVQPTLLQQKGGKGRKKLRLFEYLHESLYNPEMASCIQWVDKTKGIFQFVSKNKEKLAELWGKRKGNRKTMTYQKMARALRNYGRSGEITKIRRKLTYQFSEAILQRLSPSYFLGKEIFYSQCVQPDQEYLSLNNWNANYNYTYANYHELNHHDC
In short: as §1

[4] = biological target: ELF4 (Homo sapiens, UniProt Q99607 1-663)
Sequence of ELF4 (Q99607 whole entry): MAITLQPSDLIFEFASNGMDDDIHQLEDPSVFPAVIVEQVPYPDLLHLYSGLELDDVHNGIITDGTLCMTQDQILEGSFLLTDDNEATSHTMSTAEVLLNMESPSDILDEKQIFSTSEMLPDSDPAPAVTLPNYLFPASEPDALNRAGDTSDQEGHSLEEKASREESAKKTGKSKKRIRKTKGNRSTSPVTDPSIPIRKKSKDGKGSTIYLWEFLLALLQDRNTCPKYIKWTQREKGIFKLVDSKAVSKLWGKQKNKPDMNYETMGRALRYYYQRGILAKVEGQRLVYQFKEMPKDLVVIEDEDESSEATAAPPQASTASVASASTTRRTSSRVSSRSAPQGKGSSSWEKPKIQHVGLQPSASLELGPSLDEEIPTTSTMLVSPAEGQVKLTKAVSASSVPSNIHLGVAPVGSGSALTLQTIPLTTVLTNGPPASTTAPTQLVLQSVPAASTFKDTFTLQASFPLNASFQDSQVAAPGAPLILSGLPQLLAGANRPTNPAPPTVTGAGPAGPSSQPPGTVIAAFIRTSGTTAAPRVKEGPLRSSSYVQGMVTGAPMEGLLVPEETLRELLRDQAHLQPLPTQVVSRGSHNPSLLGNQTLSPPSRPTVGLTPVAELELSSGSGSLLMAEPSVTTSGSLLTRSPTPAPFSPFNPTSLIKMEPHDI
In short: as §1

[5] = biological target: T3, ELK4 (Homo sapiens, UniProt P28324-2 1-405)
T3 sequence: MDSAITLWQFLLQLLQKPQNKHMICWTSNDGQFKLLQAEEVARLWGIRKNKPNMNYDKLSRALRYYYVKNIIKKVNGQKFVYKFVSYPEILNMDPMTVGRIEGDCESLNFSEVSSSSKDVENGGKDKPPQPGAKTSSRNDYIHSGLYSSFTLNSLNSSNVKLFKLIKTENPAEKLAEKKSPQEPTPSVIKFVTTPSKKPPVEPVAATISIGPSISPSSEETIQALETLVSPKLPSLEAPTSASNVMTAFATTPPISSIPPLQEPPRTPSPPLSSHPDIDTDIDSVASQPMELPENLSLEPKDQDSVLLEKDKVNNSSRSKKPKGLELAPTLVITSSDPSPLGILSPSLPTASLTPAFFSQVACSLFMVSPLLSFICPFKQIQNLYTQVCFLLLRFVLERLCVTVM
In short: as §1

[6] = biological target: T4, ETV2 (Homo sapiens, UniProt O00321 1-342)
T4 sequence: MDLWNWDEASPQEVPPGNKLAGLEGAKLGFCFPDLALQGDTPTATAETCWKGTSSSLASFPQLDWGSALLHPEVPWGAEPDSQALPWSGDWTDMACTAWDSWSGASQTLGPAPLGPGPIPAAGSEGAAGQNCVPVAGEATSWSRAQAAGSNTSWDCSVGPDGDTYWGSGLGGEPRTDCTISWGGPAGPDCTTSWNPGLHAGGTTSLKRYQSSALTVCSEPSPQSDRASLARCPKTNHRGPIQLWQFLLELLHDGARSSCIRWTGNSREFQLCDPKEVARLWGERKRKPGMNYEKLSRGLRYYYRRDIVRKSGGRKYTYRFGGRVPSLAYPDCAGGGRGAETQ
In short: as §1

[7] = biological target: T5, ELF3 (Homo sapiens, UniProt P78545 1-371)
T5 sequence: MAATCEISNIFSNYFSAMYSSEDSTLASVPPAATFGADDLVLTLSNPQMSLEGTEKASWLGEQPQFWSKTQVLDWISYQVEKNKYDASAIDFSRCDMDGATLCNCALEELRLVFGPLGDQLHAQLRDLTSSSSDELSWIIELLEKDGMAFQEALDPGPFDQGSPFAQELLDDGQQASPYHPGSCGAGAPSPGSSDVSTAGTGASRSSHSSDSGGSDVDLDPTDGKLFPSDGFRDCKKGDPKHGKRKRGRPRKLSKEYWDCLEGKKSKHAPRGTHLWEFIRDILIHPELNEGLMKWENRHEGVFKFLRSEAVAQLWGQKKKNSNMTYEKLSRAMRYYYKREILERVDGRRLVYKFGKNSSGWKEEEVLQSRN
In short: as §1

[8] = biological target: ETV1 (Homo sapiens, UniProt P50549 1-477)
Sequence of ETV1 (P50549 whole entry): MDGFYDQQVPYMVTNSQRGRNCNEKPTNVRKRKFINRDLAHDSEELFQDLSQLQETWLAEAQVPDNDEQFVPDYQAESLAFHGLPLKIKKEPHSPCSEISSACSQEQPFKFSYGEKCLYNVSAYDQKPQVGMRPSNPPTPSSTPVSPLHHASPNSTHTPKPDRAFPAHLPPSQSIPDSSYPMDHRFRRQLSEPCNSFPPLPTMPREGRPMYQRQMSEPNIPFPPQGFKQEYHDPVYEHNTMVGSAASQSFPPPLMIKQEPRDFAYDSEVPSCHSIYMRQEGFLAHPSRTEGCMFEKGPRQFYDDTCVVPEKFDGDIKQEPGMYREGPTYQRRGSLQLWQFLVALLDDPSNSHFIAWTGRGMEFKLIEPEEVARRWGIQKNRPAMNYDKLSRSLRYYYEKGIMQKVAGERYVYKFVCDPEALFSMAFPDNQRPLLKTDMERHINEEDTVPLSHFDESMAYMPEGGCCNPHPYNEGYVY
In short: as §1

[9] = biological target: T6, ERF (Homo sapiens, UniProt P50548 1-548)
T6 sequence: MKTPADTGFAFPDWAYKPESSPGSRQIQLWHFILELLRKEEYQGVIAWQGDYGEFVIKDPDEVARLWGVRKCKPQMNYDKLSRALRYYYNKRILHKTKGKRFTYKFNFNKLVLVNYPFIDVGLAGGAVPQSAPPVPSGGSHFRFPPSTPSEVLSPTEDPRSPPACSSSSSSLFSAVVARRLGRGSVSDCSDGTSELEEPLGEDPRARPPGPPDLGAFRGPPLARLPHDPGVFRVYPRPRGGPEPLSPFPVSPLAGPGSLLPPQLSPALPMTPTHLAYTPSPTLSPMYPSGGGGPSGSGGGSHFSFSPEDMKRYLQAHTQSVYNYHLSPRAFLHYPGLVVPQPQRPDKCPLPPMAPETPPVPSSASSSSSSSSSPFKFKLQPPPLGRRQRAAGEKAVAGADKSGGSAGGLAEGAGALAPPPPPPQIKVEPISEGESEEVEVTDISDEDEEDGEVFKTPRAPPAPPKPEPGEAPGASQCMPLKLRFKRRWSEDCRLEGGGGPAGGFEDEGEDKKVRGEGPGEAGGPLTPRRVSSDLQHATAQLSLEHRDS
In short: as §1

[10] = biological target: T7, ETV3L (Homo sapiens, UniProt Q6ZN32 1-361)
T7 sequence: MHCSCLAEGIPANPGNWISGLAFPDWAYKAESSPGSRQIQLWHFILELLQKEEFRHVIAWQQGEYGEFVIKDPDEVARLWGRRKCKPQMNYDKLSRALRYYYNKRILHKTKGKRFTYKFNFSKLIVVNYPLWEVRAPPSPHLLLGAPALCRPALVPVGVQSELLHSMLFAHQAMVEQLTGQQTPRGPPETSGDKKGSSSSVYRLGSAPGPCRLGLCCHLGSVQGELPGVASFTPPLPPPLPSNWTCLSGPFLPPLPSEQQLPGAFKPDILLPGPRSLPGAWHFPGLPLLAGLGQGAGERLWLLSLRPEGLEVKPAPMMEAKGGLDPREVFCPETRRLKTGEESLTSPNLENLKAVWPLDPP
In short: as §1

[11] = biological target: T8, ETS2 (Homo sapiens, UniProt P15036 1-469)
T8 sequence: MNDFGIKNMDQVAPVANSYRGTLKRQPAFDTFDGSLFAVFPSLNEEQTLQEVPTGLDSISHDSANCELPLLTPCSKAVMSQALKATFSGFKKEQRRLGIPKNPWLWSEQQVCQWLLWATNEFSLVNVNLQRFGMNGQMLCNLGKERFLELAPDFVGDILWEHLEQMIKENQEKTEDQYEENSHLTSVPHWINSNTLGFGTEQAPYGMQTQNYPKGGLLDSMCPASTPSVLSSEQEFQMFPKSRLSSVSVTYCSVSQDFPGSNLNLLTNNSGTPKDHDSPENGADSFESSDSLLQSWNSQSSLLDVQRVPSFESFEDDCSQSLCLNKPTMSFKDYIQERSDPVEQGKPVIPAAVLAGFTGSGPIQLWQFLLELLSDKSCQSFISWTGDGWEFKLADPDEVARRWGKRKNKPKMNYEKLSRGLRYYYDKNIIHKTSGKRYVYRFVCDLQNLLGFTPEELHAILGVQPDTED
In short: as §1

[12] = biological target: T9, SPDEF (Homo sapiens, UniProt O95238 1-335)
T9 sequence: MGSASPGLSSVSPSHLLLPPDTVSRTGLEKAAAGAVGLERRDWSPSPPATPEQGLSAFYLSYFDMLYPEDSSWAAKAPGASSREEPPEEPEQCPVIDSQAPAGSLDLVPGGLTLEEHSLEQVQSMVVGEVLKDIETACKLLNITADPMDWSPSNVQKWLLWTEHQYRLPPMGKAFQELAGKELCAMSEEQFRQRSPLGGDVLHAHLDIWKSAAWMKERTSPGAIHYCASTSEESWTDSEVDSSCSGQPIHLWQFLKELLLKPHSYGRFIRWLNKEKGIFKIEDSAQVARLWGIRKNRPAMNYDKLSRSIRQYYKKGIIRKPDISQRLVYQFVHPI
In short: as §1

[13] = biological target: T10, ETV7 (Homo sapiens, UniProt Q9Y603 1-341)
T10 sequence: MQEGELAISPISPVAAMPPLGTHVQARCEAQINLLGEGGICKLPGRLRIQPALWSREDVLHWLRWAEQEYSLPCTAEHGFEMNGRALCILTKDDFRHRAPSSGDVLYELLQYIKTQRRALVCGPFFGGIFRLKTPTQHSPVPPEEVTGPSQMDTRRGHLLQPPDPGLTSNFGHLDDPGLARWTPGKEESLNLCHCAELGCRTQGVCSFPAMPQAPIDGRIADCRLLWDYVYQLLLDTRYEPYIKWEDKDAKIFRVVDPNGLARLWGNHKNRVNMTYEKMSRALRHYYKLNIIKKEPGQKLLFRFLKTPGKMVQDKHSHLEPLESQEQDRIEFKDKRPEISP
In short: as §1

[14] = biological target: T11, ELF5 (Homo sapiens, UniProt Q9UKW6-2 1-255)
T11 sequence: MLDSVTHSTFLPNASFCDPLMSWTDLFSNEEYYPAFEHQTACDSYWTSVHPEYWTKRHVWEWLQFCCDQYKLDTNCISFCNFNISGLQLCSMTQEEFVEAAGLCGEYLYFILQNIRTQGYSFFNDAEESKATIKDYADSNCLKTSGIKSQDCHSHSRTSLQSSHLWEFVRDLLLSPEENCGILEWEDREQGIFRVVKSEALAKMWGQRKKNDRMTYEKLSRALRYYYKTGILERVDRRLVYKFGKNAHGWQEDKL
In short: as §1

[15] = biological target: T12, ETV3 (Homo sapiens, UniProt P41162-2 1-143)
T12 sequence: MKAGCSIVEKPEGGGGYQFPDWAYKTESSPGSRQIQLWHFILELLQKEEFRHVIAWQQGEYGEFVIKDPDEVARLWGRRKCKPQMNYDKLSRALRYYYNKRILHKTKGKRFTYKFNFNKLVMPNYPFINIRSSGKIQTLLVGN
In short: as §1

[16] = biological target: ETV6 (Homo sapiens, UniProt P41212 1-452)
Sequence of ETV6 (P41212 whole entry): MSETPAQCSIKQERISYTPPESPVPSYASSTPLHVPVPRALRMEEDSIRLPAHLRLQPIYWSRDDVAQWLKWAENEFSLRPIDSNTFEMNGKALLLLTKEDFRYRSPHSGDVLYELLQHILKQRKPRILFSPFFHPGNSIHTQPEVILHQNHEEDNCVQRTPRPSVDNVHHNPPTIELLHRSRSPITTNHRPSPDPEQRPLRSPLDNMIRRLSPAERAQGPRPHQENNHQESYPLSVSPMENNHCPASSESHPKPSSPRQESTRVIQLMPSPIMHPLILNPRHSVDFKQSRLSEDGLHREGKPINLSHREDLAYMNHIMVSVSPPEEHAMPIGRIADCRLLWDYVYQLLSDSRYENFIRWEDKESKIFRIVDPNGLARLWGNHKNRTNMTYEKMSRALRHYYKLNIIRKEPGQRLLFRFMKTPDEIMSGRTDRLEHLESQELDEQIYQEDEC
In short: as §1

Sequence | binding signal [1] | binding signal [2] | binding signal [3] | binding signal [4] | binding signal [5] | binding signal [6] | binding signal [7] | binding signal [8] | binding signal [9] | binding signal [10] | binding signal [11] | binding signal [12] | binding signal [13] | binding signal [14] | binding signal [15] | binding signal [16]
GAAACG | 1.36 fold enrichment (6-mer frequency, TF over GST control) | 1.21 fold enrichment (6-mer frequency, TF over GST control) | 1.19 fold enrichment (6-mer frequency, TF over GST control) | 1.14 fold enrichment (6-mer frequency, TF over GST control) | 1.05 fold enrichment (6-mer frequency, TF over GST control) | 1.28 fold enrichment (6-mer frequency, TF over GST control) | 1.27 fold enrichment (6-mer frequency, TF over GST control) | 1.29 fold enrichment (6-mer frequency, TF over GST control) | 1.27 fold enrichment (6-mer frequency, TF over GST control) | 1.18 fold enrichment (6-mer frequency, TF over GST control) | 1.17 fold enrichment (6-mer frequency, TF over GST control) | 1.23 fold enrichment (6-mer frequency, TF over GST control) | 1.4 fold enrichment (6-mer frequency, TF over GST control) | 1.29 fold enrichment (6-mer frequency, TF over GST control) | 1.28 fold enrichment (6-mer frequency, TF over GST control) | 1.34 fold enrichment (6-mer frequency, TF over GST control)
GTCACA | 1.11 fold enrichment (6-mer frequency, TF over GST control) | 1.1 fold enrichment (6-mer frequency, TF over GST control) | 1.04 fold enrichment (6-mer frequency, TF over GST control) | 1.08 fold enrichment (6-mer frequency, TF over GST control) | 1.07 fold enrichment (6-mer frequency, TF over GST control) | 1.01 fold enrichment (6-mer frequency, TF over GST control) | 1.08 fold enrichment (6-mer frequency, TF over GST control) | 1.06 fold enrichment (6-mer frequency, TF over GST control) | 1.11 fold enrichment (6-mer frequency, TF over GST control) | 1.08 fold enrichment (6-mer frequency, TF over GST control) | 1.14 fold enrichment (6-mer frequency, TF over GST control) | 1.08 fold enrichment (6-mer frequency, TF over GST control) | 1.09 fold enrichment (6-mer frequency, TF over GST control) | 1.06 fold enrichment (6-mer frequency, TF over GST control) | 1.01 fold enrichment (6-mer frequency, TF over GST control) | 1.06 fold enrichment (6-mer frequency, TF over GST control)
CGACAC | 1.21 fold enrichment (6-mer frequency, TF over GST control) | 1.13 fold enrichment (6-mer frequency, TF over GST control) | 1.15 fold enrichment (6-mer frequency, TF over GST control) | 1.21 fold enrichment (6-mer frequency, TF over GST control) | 1.14 fold enrichment (6-mer frequency, TF over GST control) | 1.15 fold enrichment (6-mer frequency, TF over GST control) | 1.04 fold enrichment (6-mer frequency, TF over GST control) | 1.16 fold enrichment (6-mer frequency, TF over GST control) | 1.08 fold enrichment (6-mer frequency, TF over GST control) | 1.21 fold enrichment (6-mer frequency, TF over GST control) | 1.19 fold enrichment (6-mer frequency, TF over GST control) | 1.15 fold enrichment (6-mer frequency, TF over GST control) | 1.16 fold enrichment (6-mer frequency, TF over GST control) | 1.19 fold enrichment (6-mer frequency, TF over GST control) | 1.2 fold enrichment (6-mer frequency, TF over GST control) | 1.28 fold enrichment (6-mer frequency, TF over GST control)
